# Hit rate of the full screen: of about 96,000 compounds, about 1,200 (1.2%) were called active. Cut-off read from the data, not from the text of the source: active = activation fold above about 2; inactive = the rest. The entries come from a sample that favours actives as a whole.
# Target: Alkaline phosphatase, placental type (Homo sapiens) (UniProt P05187)
# Test: PLAP enzyme activators, biochemical, luminescence, HTS (AID 696)
# Details: purified PLAP enzyme, luminescent substrate read-out; at 20 µM; active compounds read high
# Sequence of Alkaline phosphatase, placental type (Homo sapiens) (P05187 whole entry, looked up): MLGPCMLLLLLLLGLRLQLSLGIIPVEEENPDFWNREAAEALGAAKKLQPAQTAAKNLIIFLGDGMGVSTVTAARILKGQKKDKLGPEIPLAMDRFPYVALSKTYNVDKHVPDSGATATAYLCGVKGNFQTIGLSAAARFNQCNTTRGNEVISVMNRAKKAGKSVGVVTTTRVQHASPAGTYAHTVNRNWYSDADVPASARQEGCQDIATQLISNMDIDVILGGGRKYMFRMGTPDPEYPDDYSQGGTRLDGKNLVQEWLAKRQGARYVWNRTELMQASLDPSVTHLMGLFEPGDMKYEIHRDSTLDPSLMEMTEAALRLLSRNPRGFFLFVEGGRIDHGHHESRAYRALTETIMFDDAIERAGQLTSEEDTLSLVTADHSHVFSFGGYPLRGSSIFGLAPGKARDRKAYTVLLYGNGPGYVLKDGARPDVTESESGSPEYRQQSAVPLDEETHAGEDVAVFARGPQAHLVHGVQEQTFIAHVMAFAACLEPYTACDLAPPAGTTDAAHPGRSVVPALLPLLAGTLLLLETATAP
row,Compound,activation fold
1,Nc1ccc(C(=O)N/N=C2/CN3CCC2CC3)cc1,0.9 (inactive)
2,CCOC(=O)c1c(N)n(Cc2ccccc2)c2nc3ccccc3nc12,0.9 (inactive)
3,CCOC(=O)c1c(N)n(CCN2CCOCC2)c2nc3ccccc3nc12,1.1 (inactive)
4,COc1cc(Cn2c(N)c(C(=O)NCc3ccco3)c3nc4ccccc4nc32)cc(OC)c1OC,2.1 (active)
5,CCOc1ccc(C2SCC(=O)Nc3c2c(C)nn3C2CCOC(C)(C)C2)cc1 (stereo not given),1.5 (inactive)

# From PubChem BioAssay AID696 (Sanford-Burnham Center for Chemical Genomics, 2007)
